Data on 13 compounds can be found in PubChem BioAssay (NCI).

This is part of a sample that, as a whole, favours compounds with a hit. Of some 83,000 tested, about 20% had one in any assay.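 Interpretation: 100, growth as untreated; towards 0, rising growth inhibition; 0, no net growth; 0 to -100, cell death. Compounds scoring below 10 were considered active.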 A number with no mark means an inactive call. Active and inactive are the calls of the source.

Some test systems named below: DU-145 prostate; K-562 leukemia; MALME-3M melanoma; MDA-MB-231 breast; RXF 393 renal; SF-268 CNS; SF-295 CNS; SF-539 CNS; UACC-257 melanoma; M14 melanoma.
Holding throughout (test): NCI-60 one-dose screen, 48 h (100 = growth as untreated, 0 = no growth, -100 = all killed)
Settings in all cases: 10 µM unless noted

On to `O=C(N(c1ccccc1)c1ccccc1)n1ccc2nc(Cl)nc(Cl)c21`, for which the growth is 33.8% in the test with DU-145 prostate; 42.8% in the test with K-562 leukemia; 58.6% with MALME-3M melanoma; 71.4% in the test with MDA-MB-231 breast; 32.7% in the test on RXF 393 renal; 66.3% in the test with SF-268 CNS. In addition, the results for the growth in the test with SF-295 CNS, with SF-539 CNS and in the test on UACC-257 melanoma were 74.1%, 68% and 70.2%, respectively.

Regarding `O=C1NC(=Nc2ccc(O)cc2)S/C1=C\c1cccc(Cl)c1`, the growth in the test on DU-145 prostate was 84.5%; with K-562 leukemia, 21.9%; with MALME-3M melanoma it was 88.7%; with MDA-MB-231 breast, 96.2%; in the test with RXF 393 renal, 75.1%; in the test on SF-268 CNS, 74.1%. For the same compound, the growth in the test on SF-295 CNS is 69.1%; in the test with SF-539 CNS, 68.6%; with UACC-257 melanoma, 95.9%.

As to `COC[C@H](C)n1c(C2CCOCC2)nc2cnc3cc(-c4c(C)noc4C)c(OC)cc3c21`, the growth was 77.5% with DU-145 prostate; 39.1% with K-562 leukemia; 75.7% in the test on MALME-3M melanoma; 55.4% in the test on MDA-MB-231 breast; 67% in the test with RXF 393 renal; 76.7% in the test with SF-268 CNS. The growth in the test on SF-295 CNS was 53.7%; in the test on SF-539 CNS, 40.7%; in the test on UACC-257 melanoma it was 38.3%.

Turning to `COc1cc(/C=C/C(=O)c2c(C)oc3nc[nH]c(=O)c23)cc(OC)c1OC`, the growth with DU-145 prostate is 64.8%; in the test with K-562 leukemia it was 45.2%; in the test with MALME-3M melanoma, 88.1%; with MDA-MB-231 breast, 86.7%; with RXF 393 renal, 66.3%; with SF-268 CNS, 81.3%. Moreover, the growth is 104% with SF-295 CNS, 95.7% with SF-539 CNS, 73% in the test on UACC-257 melanoma and 75.3% in the test on M14 melanoma.

For the compound `COc1ccc(-n2nc(C)c3c(Nc4ccc(NC(=O)Nc5ccc(Cl)c(C(F)(F)F)c5)cc4)ncnc32)cc1`, the growth was 23.8% with DU-145 prostate; 5.84% (active) in the test with K-562 leukemia; -27.5% (active) in the test on MALME-3M melanoma; -25% (active) in the test on MDA-MB-231 breast; -35.7% (active) with RXF 393 renal; 17.7% in the test on SF-268 CNS. Further, the growth was -39.7% (active) in the test with SF-295 CNS, -5.4% (active) with SF-539 CNS, -16.6% (active) in the test with UACC-257 melanoma and -26.9% (active) with M14 melanoma.

Turning to `c1ccc(-c2cc3n4c(-c5ccccc5)nn(-c5ccccc5)c4cnc-3n2)cc1`, the growth was 38.6% with DU-145 prostate; 104% with K-562 leukemia; 60.1% with MALME-3M melanoma; 36.2% in the test on MDA-MB-231 breast; -16.1% (active) in the test on RXF 393 renal; 46.1% in the test on SF-268 CNS. Besides, the growth is 30.7% in the test with SF-295 CNS, 48% in the test with SF-539 CNS and 22.1% in the test with UACC-257 melanoma.

Take `Cc1cc(C)nc(SC2=C(Nc3cc(Cl)ccc3O)C(=O)N(Cc3ccccc3)C2=O)n1`: the growth with DU-145 prostate is 95.8% [30 µM]; in the test on K-562 leukemia, 58.5% [30 µM]; in the test with MALME-3M melanoma, -56.7% [30 µM] (active); in the test on MDA-MB-231 breast, 64.5% [30 µM]; with RXF 393 renal it was 58.7% [30 µM]; in the test with SF-268 CNS, 93.8% [30 µM]. Moreover, the growth is 112% [30 µM] in the test on SF-295 CNS, 118% [30 µM] in the test with SF-539 CNS and 83.5% [30 µM] with UACC-257 melanoma.

Take `O=C1c2cccc3cccc(c23)C(=O)N1CCCCN1CCN(CCCCOc2ccc(-c3nc4ccc(N5CCOCC5)cc4[nH]3)cc2)CC1`: the growth in the test with DU-145 prostate is 77.2%; in the test on K-562 leukemia, 57.1%; with MALME-3M melanoma, 86.5%; in the test on MDA-MB-231 breast it was 91.6%; with RXF 393 renal, 24.1%; with SF-268 CNS it was 68.6%. In addition, the growth with SF-295 CNS was 74.7%; with SF-539 CNS it was 106%; with UACC-257 melanoma, 96.6%.

In the case of `Cc1cc(C)nc(SC2=C(Nc3ccc(C)c(Cl)c3)C(=O)N(Cc3ccccc3)C2=O)n1`, the growth is 87.8% [30 µM] in the test on DU-145 prostate; 32.5% [30 µM] in the test on K-562 leukemia; 66.4% [30 µM] in the test with MALME-3M melanoma; 39.1% [30 µM] in the test with MDA-MB-231 breast; 51.4% [30 µM] in the test on RXF 393 renal; 64.6% [30 µM] with SF-268 CNS. In addition, the growth in the test on SF-295 CNS is -3.52% [30 µM] (active); in the test on SF-539 CNS, 85.8% [30 µM]; in the test with UACC-257 melanoma, 67.4% [30 µM].

For `Nc1nc2ccc3[nH]ncc3c2c2c1CCCC2`, the growth was 6.94% (active) in the test with DU-145 prostate; 9.77% (active) in the test with K-562 leukemia; 23% in the test with MALME-3M melanoma; 4% (active) in the test with MDA-MB-231 breast; -51.1% (active) in the test with RXF 393 renal; -9.66% (active) in the test with SF-268 CNS. Also, the growth in the test with SF-295 CNS was 17.1%; in the test with SF-539 CNS it was -32.9% (active); in the test with UACC-257 melanoma, 15.6%.

Consider `CCCCN1CCCn2c1nc1c2c(=O)n(CCC)c(=O)n1CCC`, for which the growth in the test with DU-145 prostate is 105%; with K-562 leukemia, 75.7%; in the test on MALME-3M melanoma it was 123%; in the test on MDA-MB-231 breast, 93.8%; in the test on RXF 393 renal it was 91.3%; with SF-268 CNS, 95.2%. The growth is 102% with SF-295 CNS, 100% in the test with SF-539 CNS and 97.4% with UACC-257 melanoma.

With `O=C(N/N=C/c1c[nH]c2ccccc12)c1cc(-c2ccccc2)on1`, the growth in the test on DU-145 prostate is 100%; with K-562 leukemia it was 55.4%; with MALME-3M melanoma, 94.8%; with MDA-MB-231 breast it was 89.4%; with RXF 393 renal it was 97.8%; in the test with SF-268 CNS, 85.9%. Moreover, the growth in the test with SF-295 CNS was 98.2%; with SF-539 CNS, 84.6%; in the test with UACC-257 melanoma, 102%.

With `O=C1c2ccccc2C(=O)c2c1ccc1[nH]c(-c3cccs3)nc21`, the growth in the test on DU-145 prostate was 88.9%; in the test on K-562 leukemia, 80.7%; in the test on MALME-3M melanoma it was 81.9%; with MDA-MB-231 breast, 70.9%; with RXF 393 renal it was 81%; in the test on SF-268 CNS, 87.6%. Further, the growth is 120% with SF-295 CNS, 77.5% with SF-539 CNS and 87.5% with UACC-257 melanoma.
